Consider six compounds from PubChem BioAssay.

The structures appear in SMILES notation. “And” between values parts separate entries of the source, which are not always exact repeats. Identical values can stand only once. The source made the active and inactive calls. Cut-off read from the data, not from the text of the source, unless noted: active = inhibition above about 80%; inactive = the rest.

Assay [1] can be described thus: sensitizers of A549 cells to miR-34 induction, primary screen, imaging, A549 dox-inducible miR-34, nuclei and caspase counts (AID 1347080;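 active = compounds whose cell count with miR-34 switched on is under 0.7 times the count with it off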). Conditions: A549 miR-34 inducible, Hoechst nuclei count, 48 h.
The nature of assay [2]: survival rescue of mitochondrial mutant cells in low glucose, primary screen, MELAS cybrids, Rieske KO mouse fibroblasts, CellTiter-Glo (AID 1508586;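 active = mean z-score across replicates of 1.96 or higher in either the MELAS or the Rieske mutant cell line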;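 note: z relative to plate mean and SD of compound and empty wells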). Background: ATP-based viability assays read luminescence as a measure of living cells.
Assay [3] can be described thus: viability rescue of complex I mutant cybrids, primary screen, cell-based, galactose medium, ATP luminescence (AID 1645843;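 active = z-score of at least 1.8 in each of two replicates, scored against plate mean and spread of sample wells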;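 note: positive z means more ATP and so rescue of galactose-driven cybrid death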). Conditions: complex I mutant cybrid cells, 72 h, stronger effect = higher value.
The nature of assay [4]: LFS_MB_P medulloblastoma growth inhibition, cell-based, chromothripsis tumors, cisplatin or BGB combos (AID 1671449).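 Note: cells exposed for 96 hours; 0% = vehicle DMSO and 100% = killing by high DMSO.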 Conditions: LFS_MB_P medulloblastoma cells.
Assay [5] in a line: HDN33 neuroblastoma growth inhibition, cell-based, chromothripsis tumors, cisplatin or BGB combos (AID 1671450).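 Note: cells exposed to compound for four days; 0% = vehicle DMSO and 100% = cell killing by high DMSO.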 Conditions: HDN33 neuroblastoma cells, stronger effect = higher value.
The nature of assay [6]: ICB984 medulloblastoma cell growth inhibition, synergistic combos for chromothripsis tumors, cisplatin or BGB combos (AID 1671451; call rule not given here;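 note: cells exposed for 96 hours before readout; 0% = vehicle DMSO and 100% = killing by high DMSO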). Conditions: ICB984 medulloblastoma cells, drug combinations, stronger effect = higher value.
Assay [7] can be described thus: LFS_MB_1R medulloblastoma cell growth inhibition, synergistic combos for chromothripsis tumors, cisplatin or BGB combos (AID 1671452).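 Note: cells exposed for 96 hours before readout.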 Conditions: LFS_MB_1R medulloblastoma cells, stronger effect = higher value.
The nature of assay [8]: HTB85 osteosarcoma cell growth inhibition, synergistic combos for chromothripsis tumors, BGB or cisplatin IC20 combos (AID 1671453).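 Note: cells exposed for 96 hours before readout; 0% = vehicle DMSO and 100% = high DMSO killing control.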 Conditions: HTB85 osteosarcoma cells, drug combinations, stronger effect = higher value.
Assay [9] in a line: CRL2098 osteosarcoma cell growth inhibition, synergistic combos for chromothripsis tumors, BGB or cisplatin IC20 combos (AID 1671454).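 Note: cells exposed for 96 h before readout; 0% = vehicle DMSO and 100% = killing by high DMSO.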 Conditions: CRL2098 osteosarcoma cells, drug combinations, stronger effect = higher value.
Assay [10] can be described thus: HD-MB03 medulloblastoma cell growth inhibition, synergistic combos for chromothripsis tumors, BGB or cisplatin IC20 combos (AID 1671455; in the data active = inhibition above about 83%;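 note: 0% = vehicle DMSO and 100% = high DMSO as cytotoxic control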). Conditions: HD-MB03 medulloblastoma cells, stronger effect = higher value.
A short description of assay [11]: UWB1.289 ovarian carcinoma cell growth inhibition, synergistic combos for chromothripsis tumors, BGB or cisplatin combos (AID 1671456).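 Note: cells exposed to compound for four days; 0% = vehicle DMSO and 100% = killing by high DMSO.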 Conditions: UWB1.289 ovarian carcinoma cells, stronger effect = higher value.
Assay [12] can be described thus: LFS_MB_2R medulloblastoma cell growth inhibition, synergistic combos for chromothripsis tumors, cisplatin combos (AID 1671457).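 Note: cells exposed to compound for four days before readout.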 Conditions: LFS_MB_2R medulloblastoma cells, stronger effect = higher value.
A short description of assay [13]: MDA-MB-436 breast carcinoma cell growth inhibition, synergistic combos for chromothripsis tumors, BGB or cisplatin combos (AID 1671458; call rule not given here;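 note: cells exposed for 96 hours; 0% = vehicle DMSO and 100% = killing by high DMSO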). Conditions: MDA-MB-436 breast carcinoma growth inhibition, drug combinations, stronger effect = higher value.
Assay [14] is described as follows: UWB1.289_BRCA1 ovarian cancer growth, cell-based, BGB or cisplatin combinations (AID 1671459). Conditions: UWB1.289 BRCA1 ovarian carcinoma, drug combinations, stronger effect = higher value.
Assay [15] can be described thus: human astrocyte viability loss, single and combined drugs, cytotoxicity control for chromothriptic childhood tumor combination screen, cell-based, BGB or cisplatin IC20 combos (AID 1671460).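 Note: cells exposed to compounds for 96 hours before viability readout; 0% = vehicle and 100% = killing control.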 Conditions: Human astrocytes, drug combinations, stronger effect = higher value.
Assay [16] is described as follows: growth inhibition of BT084 medulloblastoma cells, cell-based, ICGC_MB145, cisplatin and BGB IC40 combos (AID 1671461).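 Note: cells exposed to drugs for 96 hours; 0% = vehicle DMSO and 100% = high DMSO full killing control.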 Conditions: drug combinations, stronger effect = higher value.
The nature of assay [17]: growth inhibition of RCMB18 medulloblastoma cells, cell-based, cisplatin and BGB IC40 combos (AID 1671462).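 Note: cells exposed to compound for four days.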 Conditions: stronger effect = higher value.
Assay [18] in a line: growth inhibition of CRL1545 osteosarcoma cells, cell-based, cisplatin and BGB IC20 combos (AID 1671464).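 Note: cells exposed to compound for 96 hours before readout; 0% = vehicle DMSO and 100% = high DMSO killing control.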 Conditions: stronger effect = higher value.
Where [19] appears, read: stronger effect = lower value, cell number ratio, induced over uninduced.
The mark [20] stands for this setting: measured here: relative caspase fold change +Dox/-Dox.
Setting [21] is: measured here: total cells with miR-34 induction, stronger effect = lower value.
The mark [22] stands for this setting: measured here: total cells without miR-34 induction.
[23] abbreviates: MELAS cybrid survival, CellTiter-Glo 48 h, stronger effect = higher value.
The mark [24] stands for this setting: Rieske KO mouse fibroblast survival, CellTiter-Glo 72 h.
[25] abbreviates: measured here: combination with BGB IC40, at 0.05 µM.
The mark [26] stands for this setting: measured here: with BGB IC20 combination, at 0.5 µM.
Setting [27] is: measured here: with cisplatin IC20 combination, at 0.5 µM.
The mark [28] stands for this setting: measured here: combination with cisplatin, at 0.5 µM.
Setting [29] is: measured here: combination with cisplatin, at 5 µM.

In the case of `NCC1OC(OC2C(CO)OC(OC3C(O)C(N)CC(N)C3OC3OC(CO)C(O)C(O)C3N)C2O)C(N)C(O)C1O` (stereo not given), the fold change in assay [1] (setting [19]) was 0.908 (inactive); in assay [1] (setting [20]), 0.282. In addition, the cell count in [1] (setting [21]) was 9400; in [1] (setting [22]) it was 10400. Further, the z-score is 0.577 (inactive) in assay [2] (setting [23]), -0.435 in assay [2] (setting [24]) and 0.725 (inactive) in assay [3].
What is called inhibition is the change of the read-out against control, counted positive when it falls. Consider `O=c1[nH]cnc2c1ncn2C1CCC(CO)O1` (stereo not given), for which the fold change in [1] (setting [19]) is 0.874 (inactive) and 0.873 (inactive); in [1] (setting [20]), 1.69 and 1.3. Moreover, the cell count was 9660 and 7790 in assay [1] (setting [21]); 11100 and 8920 in [1] (setting [22]). For the same compound, the z-score in [2] (setting [23]) is -0.36 (inactive); in assay [2] (setting [24]), 0.371; in [3] it was 0.465 (inactive). Also, the inhibition in [4] (at 0.5 µM, stronger effect = higher value) is -32.9% (inactive); in assay [4] (measured here: combination with BGB IC20, at 0.005 µM) it was -16.1%; in assay [4] (measured here: combination with BGB IC40, at 0.005 µM) it was -29.5%; in [4] (setting [25]), -24.5%; in assay [4] (measured here: combination with cisplatin, at 0.5 µM, stronger effect = higher value), -38.2%; in assay [4] (measured here: combination with cisplatin, at 5 µM, stronger effect = higher value) it was -16.6%. In addition, the inhibition in [5] (BGB combo, at 5 µM) was -15.1%; in assay [5] (at 0.5 µM) it was -10.3% (inactive); in [5] (cisplatin combo, at 5 µM), 0.055%; in assay [5] (setting [26]) it was -9.52%; in assay [5] (setting [27]), -5.77%; in assay [5] (single agent, at 5 µM), -6.37%. Besides, the inhibition is 3.8% in assay [6] (BGB IC20 combo, at 0.005 µM); -17.3% in assay [6] (BGB IC40 combo, at 0.005 µM); -42.9% in [6] (BGB IC40 combo, at 0.05 µM); -12.4% (inactive) in assay [6] (at 0.5 µM); -46.9% in assay [6] (cisplatin combo, at 0.05 µM); -0.57% in assay [6] (cisplatin combo, at 0.5 µM). Further, the inhibition in [6] (cisplatin combo, at 5 µM) is -45.9%; in assay [6] (measured here: 5 uM single agent, at 5 µM), -17.3%; in assay [7] (at 0.5 µM) it was -24.1% (inactive); in assay [7] (setting [25]), -1.26%; in assay [7] (setting [28]), -27.1%; in assay [7] (setting [29]), -51.2%. The inhibition in assay [8] (at 0.5 µM) is 0.13% (inactive); in assay [8] (measured here: with BGB IC20, at 0.5 µM), -29.8%; in [8] (measured here: with BGB IC20, at 5 µM) it was -39.1%; in [8] (measured here: with cisplatin IC20, at 0.5 µM) it was 5.05%; in assay [8] (measured here: with cisplatin IC20, at 5 µM), -50%; in assay [8] (single agent, at 5 µM), -11.3%. Moreover, the inhibition in assay [9] (at 0.5 µM) was -44.8% (inactive); in [9] (measured here: combination with BGB at IC20, at 0.5 µM), -57.1%; in [9] (measured here: combination with cisplatin at IC20, at 0.5 µM), -26.9%; in [10] (at 0.5 µM), -5.57% (inactive); in assay [10] (measured here: combo with BGB at IC20, at 0.5 µM), 0.583%; in assay [10] (measured here: combo with cisplatin at IC20, at 0.5 µM), -5.27%. The inhibition in assay [11] (at 0.5 µM) is -1.68% (inactive); in [11] (measured here: inhibition with BGB combination, at 0.05 µM), -32%; in assay [11] (measured here: inhibition with cisplatin combination, at 0.05 µM), -6.01%; in [12] (at 0.5 µM) it was -19.9% (inactive); in assay [12] (setting [28]), -27.6%; in assay [12] (setting [29]) it was -58%. Moreover, the inhibition was -28.3% (inactive) in [13] (at 0.5 µM); -25.6% in [13] (measured here: BGB combination, at 0.5 µM); -24.3% in [13] (measured here: BGB combination, at 5 µM); -38.2% in [13] (measured here: cisplatin combination, at 0.5 µM); -39% in assay [13] (measured here: cisplatin combination, at 5 µM); -6.99% in [14] (BGB combination, concentration series, at 5 µM). Further, the inhibition was -4.59% (inactive) in [14] (at 0.5 µM); 5.72% in [14] (cisplatin combination, concentration series, at 5 µM); 4.8% (inactive) in assay [15] (at 0.5 µM); -5.94% in [15] (measured here: combo with BGB IC20, at 0.5 µM); 2.75% in assay [15] (measured here: combo with cisplatin IC20, at 0.5 µM); -19.3% (inactive) in assay [16] (at 0.5 µM). For the same compound, the inhibition in [16] (cisplatin combination, at 0.5 µM) is 2.66%; in assay [16] (cisplatin combination, at 5 µM), 7.38%; in [16] (measured here: BGB IC40 combination 0.05 uM, at 0.05 µM), 1%; in [16] (single agent, at 5 µM) it was -10.4%; in assay [17] (at 0.5 µM), -28.1% (inactive); in assay [17] (cisplatin combo, at 5 µM) it was -8.55%. Further, the inhibition in assay [17] (measured here: BGB IC40 combination, at 0.05 µM) was 12.3%; in [17] (setting [28]), -23.6%; in assay [17] (single agent, at 5 µM) it was -21%; in [18] (at 0.5 µM) it was -13.6% (inactive); in assay [18] (setting [26]), 0.279%; in assay [18] (setting [27]) it was -23.2%. For the same compound, the inhibition was -52.8% in [18] (single agent, at 0.05 µM) and -4.43% in [18] (single agent, at 5 µM).
Take `O=C(O)CCCc1nc(-c2cccc([N+](=O)[O-])c2)no1`: the fold change in [1] (setting [19]) is 0.855 (inactive); in [1] (setting [20]), 0.356. Moreover, the cell count was 7990 in assay [1] (setting [21]) and 9350 in assay [1] (setting [22]). Moreover, the z-score was 1.15 (inactive) in [2] (setting [23]), -0.0224 in [2] (setting [24]) and 0.71 (inactive) in assay [3].
Turning to `Cc1nc(C(=O)O)nn1-c1cc(Cl)cc(Cl)c1`, the fold change was 0.931 (inactive) in assay [1] (setting [19]) and 0.603 in [1] (setting [20]). In addition, the cell count in [1] (setting [21]) came out at 8310; in [1] (setting [22]) it was 8930. Further, the figures for the z-score in assay [2] (setting [23]), in [2] (setting [24]) and in [3] were -0.498 (inactive), -0.479 and 0.61 (inactive), respectively.
`O=C(O)c1ccc(-c2ccc([N+](=O)[O-])cc2Cl)o1`: the fold change is 0.876 (inactive) in [1] (setting [19]) and 0.203 in assay [1] (setting [20]). Besides, the cell count in assay [1] (setting [21]) was 8260; in assay [1] (setting [22]), 9440. Besides, the z-score in assay [2] (setting [23]) was 0.0167 (inactive); in assay [2] (setting [24]), -0.308; in assay [3] it was 0.255 (inactive).
Take `CCN(CCc1ccccn1)C(=O)c1cc(-c2cnc(N)nc2)nc2c(C)cccc12`: the fold change in [1] (setting [19]) is 0.904 (inactive); in assay [1] (setting [20]), 1.79. Also, the cell count in [1] (setting [21]) is 8640; in assay [1] (setting [22]), 9560. For the same compound, the values for the z-score in assay [2] (setting [23]), in assay [2] (setting [24]) and in assay [3] were -0.0572 (inactive), -0.177 and 0.51 (inactive), respectively.
